Measured values reported in PubChem BioAssay (NCI).
The panel holds about 79,000 compounds, 15% with a hit somewhere; the sample as a whole holds those more often. The source made the active and inactive calls. Cut-off read from the data, not from the text of the source: active = growth inhibition above about 70%; inactive = the rest. Where a SMILES comes first, the peptide text is derived from it.

Experiments:
[1] = NCI Yeast Anticancer Drug Screen. Data for the rad50 strain (AID 155);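 note: 0% = growth of vehicle-only cultures of the same strain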; conditions: S. cerevisiae rad50 strain growth inhibition; at 50.0 µM; active compounds read high
Outline: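 Cells are treated with compound, grown, and their growth is then scored against vehicle-only cultures of the same repair-deficient yeast strain.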

[2] = NCI Yeast Anticancer Drug Screen. Data for the mec2-1 strain (AID 157); conditions: S. cerevisiae mec2-1 strain, at 50.0 µM, active compounds read high
Outline: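 Growth inhibition is read against vehicle-treated controls after compound exposure of the mec2-1 yeast strain, which is defective in DNA damage repair or cell cycle control.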

[3] = NCI Yeast Anticancer Drug Screen. Data for the sgs1 mgt1 strain (AID 161);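 note: 0% = growth of cultures given vehicle only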; conditions: S. cerevisiae sgs1 mgt1 strain, at 50.0 µM, active compounds read high
Outline: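 Yeast cells carrying a defined DNA-repair defect were exposed to test compounds. Growth inhibition was measured relative to vehicle-treated controls.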

[4] = NCI Yeast Anticancer Drug Screen. Data for the cln2 rad14 strain (AID 165);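 note: 0% = growth equal to vehicle treated cultures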; conditions: S. cerevisiae cln2 rad14 strain, at 50.0 µM, active compounds read high
Outline: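 Growth inhibition, relative to vehicle-treated controls, is the read-out. The test organism is a yeast strain with defined genetic alterations, cln2 rad14.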

[5] = NCI Yeast Anticancer Drug Screen. Data for the bub3 strain (AID 167); conditions: S. cerevisiae bub3 mutant strain, at 50.0 µM, active compounds read high
Outline: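 Part of a panel of yeast mutants defective in DNA damage repair or cell cycle regulation. Each strain is grown with compound, and inhibition is calculated relative to solvent-treated cultures.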

[6] = NCI Yeast Anticancer Drug Screen. Data for the mlh1 rad18 strain (AID 175); conditions: S. cerevisiae mlh1 rad18 strain growth inhibition; at 50.0 µM; active compounds read high
Outline: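 Cells of a genetically altered yeast strain, deficient in DNA damage repair, were treated with compound. Their growth was then compared with that of vehicle-treated cultures to give inhibition.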

Measured: growth inhibition

COc1ccc(CCCNC(=O)Cc2ccccc2CO)cc1OC
inactive: [1] 21.6% | [2] -46.6% | [3] -3.4% | [4] -0.8% | [5] -10.2% | [6] -48.2%

CCC(Br)C(=O)Nc1ccccc1C (configuration not stated)
inactive: [1] 27% | [2] 3.25% | [3] 6.75% | [4] -14.2% | [5] 20.6% | [6] 0.4%

CC(=O)NC(Cc1ccccc1)C(=O)Nc1ccccc1C (configuration not stated)
inactive: [1] 9.1% | [2] -18.3% | [3] 14.8% | [4] 10.6% | [5] 7.75% | [6] 7.35%

Cc1ccc(/C=C/c2ccc3ccccc3c2)cc1
inactive: [1] -6.6% | [2] -9.3% | [3] 9.05% | [4] -14.6% | [5] -4.8% | [6] -3.85%

Cc1cccc(C(C)C)c1NC(=O)C(=O)CC(=O)c1c(C)n([O-])c2ccccc2[n+]1=O
inactive: [1] -7.2% | [2] 9.45% | [3] -10% | [4] 12.2% | [5] -13.1% | [6] -16.2%

CC(O)c1ccc(C(O)/C(=N\NC(=O)c2ccncc2)c2nc3ccc([N+](=O)[O-])cc3[nH]c2=O)cc1 (configuration not stated)
inactive: [1] -5.95% | [2] -10.2% | [3] 15.2% | [4] -60.7% | [5] -5.1% | [6] -2.25%

CC1CS(=O)(=O)CC(C)S1(=O)=O (configuration not stated)
inactive: [1] -8.6% | [2] -1.55% | [3] -5.95% | [4] -4.3% | [5] 14.7% | [6] -7.05%

Cc1ccc(CNC(=O)NCCCCCCNC(=O)NCc2ccc(C)cc2)cc1
inactive: [1] -29.4% | [2] -6.45% | [3] -9.95% | [4] -20.3% | [5] -2.95% | [6] -1.1%

CCCCCc1ccc2oc(=O)c3ccc(C)cc3c2c1O
inactive: [1] -9.7% | [2] 8.7% | [3] 16.2% | [4] -16.8% | [5] -25.3% | [6] -5.6%

c1ccc(-c2ccccc2-c2ccccc2)cc1
inactive: [1] 18.1% | [2] -4.8% | [3] 10.6% | [4] -2.75% | [5] -8.15% | [6] 20.8%

c1ccc2c3nnc(c2c1)SCCSCCCSCCS3
inactive: [1] -24.4% | [2] -31.4% | [3] -2.2% | [4] -5.25% | [5] 8.65% | [6] -30.4%

CCCC(=O)NC(Nc1ccc(S(=O)(=O)Nc2nc(C)cc(C)n2)cc1)(C(F)(F)F)C(F)(F)F
inactive: [1] -21.6% | [2] -37.9% | [3] -21.1% | [4] 13.2% | [5] -3.7% | [6] -21.4%

O=C1CCCC2C1C1CCCC(=O)C21 (configuration not stated)
inactive: [1] 6.95% | [2] -7.45% | [3] 3.1% | [4] 0.9% | [5] 3.15% | [6] 20.2%

O=S1(=O)C=C(Br)CO1
inactive: [1] -4.65% | [2] 1.75% | [3] -2.5% | [4] -17.4% | [5] -20.6% | [6] -15.7%

CN1CCN(C(=S)N(C(=O)c2ccc(Cl)cc2)C2CCCCC2)CC1
inactive: [1] -67% | [2] -53.4% | [3] -54.8% | [4] -26.4% | [5] -66.9% | [6] -65.7%

CC(O)(/C=C/c1ccccc1)P(=O)(O)c1ccccc1 (configuration not stated)
inactive: [1] -40% | [2] -13.2% | [3] -29.1% | [4] -13% | [5] -13.3% | [6] 9.4%

COC(=O)CCNc1c(OC)ccc2ccccc12
inactive: [1] 22.1% | [2] 3.85% | [3] 11.8% | [4] 17.9% | [5] 28.4% | [6] -5%

O=C(NN1CCCCC1)NN1CCCCC1
inactive: [1] 5.35% | [2] -2.5% | [3] 8.6% | [4] 20.1% | [5] 24% | [6] 18.2%

C/C(CCn1[nH]c(=O)ccc1=O)=N\OCCCc1ccccc1
inactive: [1] 2.7% | [2] -27.6% | [3] 11.7% | [4] 16.3% | [5] -3% | [6] 11.5%

O=C(Oc1ccc2c(=O)cc(-c3ccccc3)oc2c1OC(=O)c1ccccc1)c1ccccc1
inactive: [1] 3% | [2] 7.6% | [3] -0.85% | [4] -3.15% | [5] -14.1% | [6] 3%

Cn1c2c(c3ccccc31)CC1c3c(c4ccccc4n3C)CC21 (configuration not stated)
inactive: [1] -79% | [2] -51% | [3] -49% | [4] -26.2% | [5] -18.6% | [6] -45.4%

CCCCOCCOCCO
inactive: [1] -18.2% | [2] -21.6% | [3] -15.7% | [4] -14.7% | [5] 1.45% | [6] 1.5%

CCC1CN2C(=N1)c1ccccc1-c1cc([N+](=O)[O-])ccc12 (configuration not stated)
active: [1] 94% | [6] 94.2%
inactive: [2] 43% | [3] -20.2% | [4] 51.3% | [5] 54%

O=[N+]([O-])C1(CO)COC2(OC1)c1ccccc1-c1ccccc12
inactive: [1] 0.5% | [2] -7.2% | [3] -21.6% | [4] 11.8% | [5] -26.8% | [6] -0.25%

CC1(Br)CC2OC3(Br)C=CC(C)(O)C2(CC1=O)C3(C)C (configuration not stated)
inactive: [1] 27.2% | [2] 10.8% | [3] 13.4% | [4] 15.7% | [5] 20.4% | [6] 25.9%

CCC(CC)COC(=O)c1ccccc1
inactive: [1] 0.95% | [2] -7.05% | [3] -3.75% | [4] -14.8% | [5] 17.2% | [6] -0.75%

CC(=O)/C(=C\n1c(=S)[nH]c2ccc([N+](=O)[O-])cc21)C(=O)Nc1ccccc1C
inactive: [1] 2.1% | [2] -44.8% | [3] -5.05% | [4] -2.8% | [5] -20.4% | [6] -7.3%

CNCC(=O)Nc1ccc2c(c1)C(=O)c1ccc(NC(=O)CNC)cc1C2=O
inactive: [1] 11.5% | [2] 13.9% | [3] 19.4% | [4] -2.25% | [5] -11.9% | [6] 23.8%

Cc1ccc(-c2n[nH]c(=O)n2N)cc1
inactive: [1] 3.5% | [2] -23% | [3] 0.85% | [4] 5.45% | [5] 0.45% | [6] 7.25%

Cc1onc(-c2ccccc2Cl)c1-c1nc2ccccc2c(=O)o1
active: [1] 94.1% | [2] 97% | [3] 98.5% | [4] 93.2% | [5] 96.8% | [6] 93.5%

CCC(C)C(N)C(=O)NC(Cc1ccc(O)cc1)C(=O)O (stereo not drawn) (H-Ile-Tyr-OH; configuration not given here)
inactive: [1] 16.4% | [2] -2.35% | [3] -0.8% | [4] 15.8% | [5] -10.2% | [6] 21.2%

O=C1CSC(=S)N1/N=C/c1ccc([N+](=O)[O-])s1
active: [1] 97.8% | [2] 98.8% | [3] 98.3% | [4] 98.5% | [5] 98.8% | [6] 98.8%

CCSC1(SCC)C(=O)OC2=C(CCCCC2)C1N(C)c1ccccc1 (configuration not stated)
inactive: [1] -15.2% | [2] -12.7% | [3] -14.4% | [4] -22.6% | [5] 1.1% | [6] -12.7%

c1ccc(CCCCCCc2ccccc2)cc1
inactive: [1] -33.9% | [2] -22% | [3] -8.5% | [4] -6.55% | [5] -14.6% | [6] 1.3%

N#Cc1c2ccccc2cc2c1ccc1ccccc12
inactive: [1] 6.95% | [2] 17.1% | [3] 15.8% | [4] -4.45% | [5] 11.9% | [6] 17.1%

CC(=O)Nc1ccc(NC(=O)c2cccc3ccccc23)cc1
inactive: [1] -5.1% | [2] 13% | [3] 13.8% | [4] -12.8% | [5] 35.4% | [6] 32.1%

CCCCCC(C)(O)CC(C)(C)C (configuration not stated)
inactive: [1] -3.15% | [2] 5.75% | [3] 0.55% | [4] -7.95% | [5] 2.2% | [6] 34.8%
